PubChem BioAssay (EPA / NIEHS)
Inconclusive results are not listed. Activity calls are given as the source filed them. The calls were made as follows, unless noted: active = hit-call score of the fitted dose curve at least 0.9, where 1 is the maximum; inconclusive = response in the unintended direction; inactive = score below 0.9.

Tests used:
[1] = Tanguay_ZF_120hpf_MORT_legacy: (Legacy) Oregon State University Tanguay Lab 120 Hour Post-fertilization zebrafish Assay for Mortality (AID 2283633);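 as to AC50: fitted as increase in binary mortality versus DMSO negative control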
How it was run: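 Single dechorionated Tropical 5D embryos were held with test chemical (0.64% DMSO final) from 6 to 120 hpf at 28C under foil. Deaths at 24 or 120 hpf were recorded as binary calls, analysed for increase over DMSO controls.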

[2] = Tanguay_ZF_120hpf_YSE_legacy: (Legacy) Oregon State University Tanguay Lab 120 Hour Post-fertilization zebrafish Assay for Yolk Sac Edema (AID 2283634);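 as to AC50: actives raise the incidence of yolk sac edema above the DMSO baseline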
How it was run: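 Single dechorionated embryos were held in sealed plates at 28C with test chemical (0.64% DMSO final) from 6 hpf until 120 hpf. Edema of the yolk sac was then recorded as a binary endpoint; non-mortality endpoints were skipped for dead embryos.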

[3] = Tanguay_ZF_120hpf_SNOU_legacy: (Legacy) Oregon State University Tanguay Lab 120 Hour Post-fertilization zebrafish Assay for Snout Malformation (AID 2283637)
How it was run: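 Snout malformation read as a yes/no call on brightfield images of 120 hpf larvae (Tropical 5D strain). Static exposure began at 6 hpf on dechorionated embryos in 0.64% DMSO, with gain of signal analysed versus DMSO controls.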

[4] = Tanguay_ZF_120hpf_JAW_legacy: (Legacy) Oregon State University Tanguay Lab 120 Hour Post-fertilization zebrafish Assay for Jaw Malformation (AID 2283638);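 as to AC50: active means more embryos with jaw malformation than DMSO controls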
How it was run: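 Wild-type 5D embryos, chorion removed at 4 hpf, dosed singly from 6 hpf; 28C static, sealed, foil-covered, to 120 hpf. Endpoint: jaw defect yes/no (brightfield); mortality excludes scoring.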

[5] = Tanguay_ZF_120hpf_PE_legacy: (Legacy) Oregon State University Tanguay Lab 120 Hour Post-fertilization zebrafish Assay for Pericardial Edema (AID 2283640);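 as to AC50: potency for increased incidence of pericardial edema versus DMSO baseline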
How it was run: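 Zebrafish larvae are exposed from early development to 120 hpf at 28C, with 0.64% DMSO final. Each surviving larva receives a yes/no pericardial edema call by brightfield imaging, analysed relative to the DMSO baseline.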

[6] = Tanguay_ZF_120hpf_PFIN_legacy: (Legacy) Oregon State University Tanguay Lab 120 Hour Post-fertilization zebrafish Assay for Pectoral Fin Malformation (AID 2283648);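 also: each larva judged yes or no for fin defect by brightfield with dead larvae skipped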
How it was run: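 5D WT zebrafish; pronase dechorionation 4 hpf; 1 embryo/well at 6 hpf; static exposure to 120 hpf, 28C, sealed, foil-covered; final DMSO 0.64% v/v; 5 uM trimethyltin chloride positive control; fin defect scored yes/no.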

[7] = Tanguay_ZF_120hpf_CFIN_legacy: (Legacy) Oregon State University Tanguay Lab 120 Hour Post-fertilization zebrafish Assay for Caudal Fin Malformation (AID 2283649)
How it was run: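 Single dechorionated 5D wild-type embryos are dosed at 6 hpf (final DMSO 0.64%) and held statically at 28C. Caudal fin malformation is recorded as present or absent at 120 hpf under brightfield, excluding dead embryos.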

[8] = Tanguay_ZF_120hpf_OTIC_legacy: (Legacy) Oregon State University Tanguay Lab 120 Hour Post-fertilization zebrafish Assay for Otic Vesicle Malformation (AID 2283639)
How it was run: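 Embryos from 5D wild-type adults exposed in plates; DMSO 0.64% v/v final. Sealed, light-protected, 28C, static to 120 hpf. Otic vesicle malformation recorded as binary endpoint; gain-of-signal fitted vs DMSO.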

[9] = Tanguay_ZF_120hpf_BRAI_legacy: (Legacy) Oregon State University Tanguay Lab 120 Hour Post-fertilization zebrafish Assay for Brain Malformation (AID 2283641)
How it was run: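 Static exposure of staged wild-type embryos until 120 hpf, kept at 28C with light excluded and final DMSO of 0.64% (vol/vol). Presence or absence of brain malformation was noted under brightfield; mortality precluded scoring.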

[10] = Tanguay_ZF_120hpf_SOMI_legacy: (Legacy) Oregon State University Tanguay Lab 120 Hour Post-fertilization zebrafish Assay for Somite Malformation (AID 2283647)
How it was run: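 Somitogenesis defects are recorded as binary calls in whole larvae at 120 hpf after continuous static chemical exposure starting at 6 hpf in dechorionated 5D embryos. DMSO serves as negative control and baseline.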

[11] = Tanguay_ZF_120hpf_PIG_legacy: (Legacy) Oregon State University Tanguay Lab 120 Hour Post-fertilization zebrafish Assay for Pigmentation Malformation (AID 2283650);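 also: dechorionated Tropical 5D zebrafish embryos exposed singly from 6 to 120 hpf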
How it was run: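 Pronase dechorionation at 4 hpf; embryos plated at 6 hpf, one per well; static exposure, sealed and foil-covered, 28C, to 120 hpf; pigmentation read by brightfield, binary; DMSO 0.64% baseline, 5uM trimethyltin chloride positive control.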

[12] = Tanguay_ZF_120hpf_CIRC_legacy: (Legacy) Oregon State University Tanguay Lab 120 Hour Post-fertilization zebrafish Assay for Circulatory Malformation (AID 2283651)
How it was run: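 Read-out: presence or absence of circulatory malformation at 120 hpf, scored by brightfield microscopy, fitted in the gain-of-signal direction against DMSO baseline. Wild-type 5D larvae were exposed from 6 hpf after enzymatic chorion removal.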

[13] = Tanguay_ZF_120hpf_EYE_legacy: (Legacy) Oregon State University Tanguay Lab 120 Hour Post-fertilization zebrafish Assay for Eye Malformation (AID 2283636)
How it was run: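 Read-out is binary presence or absence of eye malformation, scored by brightfield microscopy at 120 hpf. Single larvae were exposed from 6 hpf in embryo medium containing 0.64% DMSO, with DMSO as baseline.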

[14] = read-out: solute carrier (SLC22A6), SLC22A6 (gene 9356); assay: LTEA_HepaRG_SLC22A6: Life Technologies and Expression Analysis (LTEA) Assay for solute carrier (SLC22A6) using HepaRG (AID 2283653; active = hit-call score of the fitted dose curve at least 0.9, where 1 is the maximum; inactive = score below 0.9); settings: mRNA level, 48 h; actives raise or lower the signal
How it was run: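 Gene-expression endpoint in HepaRG hepatic cells: duplicate 8-point concentration-response, highest 100 uM, 48 h treatment in serum-free medium with 0.5% DMSO. SLC22A6 expression measured by qRT-PCR, normalised to ACTB/GAPDH/POLR2A.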

[15] = TOX21_p53_BLA_p4_viability: Viability Assessment in the Tox21 HCT-116 p53 Agonism Beta-lactamase Assay, Phase 4 (AID 2283597);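 also: hits lower the luminescence signal meaning cytotoxicity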
How it was run: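 Luminescent ATP readout (CellTiter-Glo, 30 min, room temperature) in the same wells as the p53 bla ratio. HCT116 cells were treated for 16 h at 37C with DMSO-dissolved compounds.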

[16] = TOX21_p53_BLA_p5_viability: Viability Assessment in the Tox21 HCT-116 p53 Agonism Beta-lactamase Assay, Phase 5 (AID 2283600)
How it was run: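 Seeded cells (4000/well) settle 5 h before compound addition. Plates then incubate 16 h at 37C, receive FRET substrate for 2 h, and finally CellTiter-Glo, with luminescence measured after a 30 min room-temperature incubation.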

[17] = biological target: Cellular tumor antigen p53 (Homo sapiens) (UniProt P04637); assay: TOX21_p53_BLA_p4_ratio: Tox21 HCT-116 p53 Agonism Beta-lactamase Assay, Ratio, Phase 4 (AID 2283601)
How it was run: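 Signal is the blue/green (460nm/530nm) ratio of cleaved versus uncleaved CCF4-AM substrate, read after 2 h substrate loading. Cells were HCT116 carrying the p53-responsive beta-lactamase reporter, dosed 16 h at 37C, 5% CO2; CellTiter-Glo measured in parallel.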

[18] = Tanguay_ZF_120hpf_AXIS_legacy: (Legacy) Oregon State University Tanguay Lab 120 Hour Post-fertilization zebrafish Assay for Body Axis Malformation (AID 2283635)
How it was run: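 Each dechorionated embryo was exposed alone from 6 hpf, with DMSO at 0.64% (vol/vol) and trimethyltin chloride 5 uM as positive control. Axis malformation was recorded at 120 hpf unless the embryo had died.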

[19] = read-out: kallikrein-3 (KLK3), KLK3 (gene 354); assay: LTEA_HepaRG_KLK3: Life Technologies and Expression Analysis (LTEA) Assay for kallikrein-3 (KLK3) using HepaRG (AID 2283652; active = hit-call score of the fitted dose curve at least 0.9, where 1 is the maximum; inactive = score below 0.9); settings: mRNA level, 48 h; actives raise or lower the signal
How it was run: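 Differentiated human HepaRG cells in serum-free induction medium exposed 48 h in duplicate, eight-point half-log series from 100 uM in 0.5% DMSO. KLK3 mRNA by qRT-PCR, normalised to ACTB, GAPDH, POLR2A; bidirectional fit versus DMSO.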

[20] = biological target: Cellular tumor antigen p53 (Homo sapiens) (UniProt P04637); assay: TOX21_p53_BLA_p5_ratio: Tox21 HCT-116 p53 Agonism Beta-lactamase Assay, Ratio, Phase 5 (AID 2283599)
How it was run: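 Beta-lactamase reporter ratio (blue 460 nm over green 530 nm, 405 nm excitation) after 2 h CCF4-AM loading, in HCT-116 cells exposed 16 h at 37 C to compounds pinned at 217-fold dilution. Increases relative to DMSO baseline scored.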

Measured: AC50

Cellular tumor antigen p53 (Homo sapiens), sequence (P04637 whole entry, looked up): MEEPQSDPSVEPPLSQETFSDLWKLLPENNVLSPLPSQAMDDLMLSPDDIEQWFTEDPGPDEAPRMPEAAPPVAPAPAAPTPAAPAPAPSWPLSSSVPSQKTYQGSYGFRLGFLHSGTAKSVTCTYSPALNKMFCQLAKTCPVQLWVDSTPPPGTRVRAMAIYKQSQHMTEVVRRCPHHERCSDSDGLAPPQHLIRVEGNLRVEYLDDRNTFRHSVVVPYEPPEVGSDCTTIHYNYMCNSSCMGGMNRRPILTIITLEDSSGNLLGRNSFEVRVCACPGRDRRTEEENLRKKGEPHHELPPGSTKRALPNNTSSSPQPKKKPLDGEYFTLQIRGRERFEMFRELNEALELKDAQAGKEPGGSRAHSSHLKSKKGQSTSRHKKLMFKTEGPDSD

C=CCOC(Cn1ccnc1)c1ccc(Cl)cc1Cl (stereo not given)
inactive: [5] | [6] | [7]
active: [1] 13.8 µM | [2] 1.46 µM | [3] 4.34 µM | [4] 3.98 µM

COc1c(Cl)ccc(Cl)c1C(=O)O
not listed: [13] | [14] | [15] | [16] | [17] | [18] | [19] | [20]
inactive: all other assays above

S=C(S)NCCNC(=S)S.[Mn+2].[S-]C([S-])=NCCN=C([S-])[S-].[Zn+2]
not listed: [15] | [16] | [17] | [18] | [19] | [20]
inactive: all other assays above

CC(C)(C)[C@@H](O)[C@@H](Cc1ccc(Cl)cc1)n1cncn1
active: [2] 36.1 µM | [3] 10.5 µM | [5] 45.9 µM
not listed: [8] | [13] | [14] | [18] | [19] | [20]
inactive: all other assays above

c1ccc2[nH]c(-c3cscn3)nc2c1
inactive: [1] | [2] | [3] | [4] | [8] | [9] | [6] | [11] | [12]

CCCN(CCC)C(=O)SCC
not listed: [8] | [12] | [13] | [14] | [19] | [20]
inactive: all other assays above

N#CSCSc1nc2ccccc2s1
active: [1] 0.539 µM
not listed: [13] | [15] | [16] | [17] | [18] | [19] | [20]
inactive: all other assays above

CCOC(=O)C(C)Oc1ccc(Oc2cnc3cc(Cl)ccc3n2)cc1 (stereo not given)
not listed: [13] | [14] | [15] | [16] | [17] | [18] | [19] | [20]
inactive: all other assays above

COC(=O)c1ccccc1C(=O)O
not listed: [6] | [8] | [13] | [17] | [18] | [20]
inactive: all other assays above

CCN(CC)C(=O)c1cccc(C)c1
not listed: [13] | [14] | [15] | [16] | [17] | [18] | [19] | [20]
inactive: all other assays above

CSC(=O)c1cccc2nnsc12
not listed: [8] | [13] | [14] | [16] | [18] | [19]
inactive: all other assays above

CCCCCOC(=O)COc1cc(N2C(=O)C3=C(CCCC3)C2=O)c(F)cc1Cl
not listed: [13] | [14] | [15] | [16] | [17] | [19] | [20]
inactive: all other assays above

CC1(C)C(C=C(Cl)Cl)C1C(=O)OCc1cccc(Oc2ccccc2)c1 (stereo not given)
not listed: [11] | [12] | [13] | [14] | [19] | [20]
inactive: all other assays above

CCNc1nc(N)nc(Cl)n1
not listed: [13] | [14] | [15] | [18] | [19]
inactive: all other assays above

CCOC(=O)c1ccc(O)cc1
active: [3] 24.5 µM
not listed: [8] | [10] | [13] | [14] | [16] | [18] | [19]
inactive: all other assays above
